{"source": "ChEMBL document CHEMBL4888484", "about": "“Replenishing the malaria drug discovery pipeline: Screening and hit evaluation of the MMV Hit Generation Library 1 (HGL1) against asexual blood stage Plasmodium falciparum ,using a nano luciferase reporter read-out” (2022)", "note": "The whole screen tested about 150,000 compounds, of which about 540 (0.36%) showed an effect of 50% or more. What follows is part of a selection rich in strong results, with near analogues and random picks from the rest.", "data": [{"test_system": "Plasmodium falciparum", "assay": "Primary screen in NF54 nanoGlo assay, in single point, at 2uM, 72h; a lower Z score goes with more inhibition", "type": "functional, Erythrocyte", "conditions": "timepoint 72 hour", "units": {"% Inhibition": "%"}, "values": [{"compound": "Cc1[nH]c2ncnc(NC(=O)c3cccc(-n4ccnn4)c3)c2c1C", "% Inhibition": 65, "Z score": -1.3}, {"compound": "C[C@H](NS(=O)(=O)c1cccc2nsnc12)c1nncn1C", "% Inhibition": -8, "Z score": 1.65}, {"compound": "CCn1nccc1-c1cnc2nc(C)nn2c1", "% Inhibition": -6, "Z score": 0.88}, {"compound": "Nc1nnnn1CC(=O)N[C@H]1CC(=O)Nc2ccccc21", "% Inhibition": 10, "Z score": -1.71}, {"compound": "O[C@@H](CNc1ncnc2sccc12)c1ccc(Cl)c(F)c1", "% Inhibition": 28, "Z score": -3.21}, {"compound": "CC1C(C(F)(F)F)OCCN1C(=O)NC1CCCC1Cc1ccccn1", "note": "(stereo not given)", "% Inhibition": -4, "Z score": 0.71}, {"compound": "CNC(=O)[C@@H]1C[C@@H](Nc2ccnc(OC)c2C#N)CN1Cc1ccccn1", "% Inhibition": 2, "Z score": -0.32}, {"compound": "CC12CN(S(=O)(=O)c3ccc4c(c3)OCCO4)C3(C(=O)NCCc4ccccc4)CC1CCC23C", "note": "(stereo not given)", "% Inhibition": -11, "Z score": 1.42}, {"compound": "Cc1c(C)n(C[C@@H](O)Cn2ccnc2C)c2c(Cl)cccc12", "% Inhibition": -5, "Z score": 0.7}, {"compound": "NC(=O)c1ccc(C(=O)OC2CCCCCC2)cn1", "% Inhibition": 3, "Z score": -0.42}, {"compound": "CN1C[C@]2(CCCN(Cc3ccc(OCC(=O)c4ccccc4)cc3)C2)CCC1=O", "% Inhibition": -5, "Z score": 0.67}, {"compound": "CCOc1cccc2[nH]cc(CC(=O)N[C@H](c3nccn3C)C3CC3)c12", "% Inhibition": 7, "Z score": -0.9}, {"compound": "CC(C)C[C@H]1CCCN(CC(=O)N2CC(=O)Nc3ccccc32)C1", "% Inhibition": -1, "Z score": 0.19}, {"compound": "COc1ccc(NC(=O)C2(N(Cc3ccccc3)C(=O)Cn3nnc4ccccc43)CCCCC2)cc1", "% Inhibition": 44, "Z score": -1.28}, {"compound": "Oc1ccc2ncccc2c1[C@@H](Nc1ccccn1)c1cccc(Br)c1", "% Inhibition": 58, "Z score": -12.1}, {"compound": "Cc1nn(-c2nc3ccccc3[nH]2)c(O)c1Cc1ccccc1", "% Inhibition": 63, "Z score": -1.65}, {"compound": "COc1nccnc1-c1cc(O)cc(CC[C@H]2CCCCN2)c1", "% Inhibition": -23, "Z score": 3.42}, {"compound": "O=C(Nc1cc(Br)cc(C(F)(F)F)c1)c1ccnnc1", "% Inhibition": -2, "Z score": 0.3}, {"compound": "CCCN1C(=O)c2ccccc2N2C(=O)CC[C@@]12C(=O)Nc1cccc(NC(C)=O)c1", "% Inhibition": 8, "Z score": -1.31}, {"compound": "COc1ccc(CCc2nc(NC(=O)c3nc(C)sc3C)n[nH]2)cc1OC", "% Inhibition": 71, "Z score": -9.67}, {"compound": "CCOC(=O)c1cn(CC)c2cc(NC3CCCCC3)c(F)cc2c1=O", "% Inhibition": 67, "Z score": -12.03}, {"compound": "COC(C(=O)N1C[C@H](C(=O)O)[C@@H](c2ccc(Br)cc2)C1)C1CC1", "note": "(stereo not given in full)", "% Inhibition": -1, "Z score": 0.13}, {"compound": "O=C(C[n+]1ccccc1-c1nc(-c2ccc(Cl)cc2)cs1)c1ccccc1", "% Inhibition": -7, "Z score": 1}, {"compound": "CCOc1ccc(-c2nc(Cn3ccnn3)co2)cc1", "% Inhibition": -6, "Z score": 1.08}, {"compound": "COc1ccc([C@@H]2C=C(c3ccc(Cl)cc3)N=C3NC(N4C(=O)c5ccccc5C4=O)=NN32)cc1", "% Inhibition": -6, "Z score": 0.61}, {"compound": "Cc1nccn1CC(=O)N[C@@H](C)C1=CCCCC1", "% Inhibition": 3, "Z score": -0.38}, {"compound": "Cc1ccccc1C(=O)N1[C@H](C(=O)NC2CC2)COC12CCN(C(=O)c1ccc(F)cc1)CC2", "% Inhibition": -2, "Z score": 0.23}, {"compound": "Cc1cnc(C2CCOCC2)n1CC1CCN(C(=O)c2cccs2)CC1", "% Inhibition": -4, "Z score": 0.55}, {"compound": "Cc1ccc(CN2CCC3(CC2)c2nc[nH]c2CCN3C(=O)C2CCC2)cc1C", "% Inhibition": -14, "Z score": 1.47}, {"compound": "c1ccc(COC[C@H](Nc2ncnc3ccccc23)c2ccccc2)cc1", "% Inhibition": -12, "Z score": 1.08}, {"compound": "CCOC1(c2nc(Cc3conc3C)no2)CCCC1", "% Inhibition": 6, "Z score": -0.78}, {"compound": "c1ccc(C(c2ccccc2)N2CCN(c3nn4cnnc4c4ccccc34)CC2)cc1", "% Inhibition": 81, "Z score": -11.8}, {"compound": "CCOCCCNCc1ccc(F)cc1", "% Inhibition": -10, "Z score": 1.59}, {"compound": "CCc1nccc(-c2nccn2CCOc2ccccc2F)n1", "% Inhibition": -5, "Z score": 0.87}, {"compound": "O=C(c1ccc2c(c1)CCC2)N1CC(O)C1", "% Inhibition": 0, "Z score": 0}, {"compound": "O=C(ON1C(=O)CCC1=O)c1cc2ccccc2[nH]1", "% Inhibition": 61, "Z score": -0.88}, {"compound": "CCN=C(NCc1noc(C)n1)NCc1ccccc1OC(C)(C)C", "% Inhibition": -6, "Z score": 0.55}, {"compound": "O=C(N[C@H]1CCc2[nH]c3ccc(Br)cc3c2C1)c1ccc(Cl)c(Cl)c1", "% Inhibition": -9, "Z score": 1.26}, {"compound": "CC(C)C(=O)N1CCN(c2ccc(Br)cc2)C(=O)[C@@H]1C", "% Inhibition": -12, "Z score": 1.14}, {"compound": "O=C1CC(C(=O)N2CCCC2c2ccncc2)CN1c1ccccc1", "note": "(stereo not given)", "% Inhibition": -8, "Z score": 1.05}, {"compound": "CN(Cc1ccccc1)C(=O)c1nc2ccccc2s1", "% Inhibition": -10, "Z score": 1.35}, {"compound": "Cc1c(C2=NO[C@H]3C(=O)N(c4ccc(Cl)cc4)C(=O)[C@@H]23)cnn1C", "% Inhibition": -7, "Z score": 1}, {"compound": "C[C@@H](NC(=O)c1ccco1)c1ccccc1", "% Inhibition": 0, "Z score": 0.04}, {"compound": "CC1(C)[C@H]2CC=C(CCNc3nc(-c4ccncc4)nc4c3CNC4)[C@@H]1C2", "% Inhibition": 0, "Z score": -0.03}, {"compound": "CN(CC(=O)Nc1cccc(F)c1)C(=O)C[C@@H]1C=CCC1", "% Inhibition": 12, "Z score": -1.67}, {"compound": "CC(C)CNC(=O)c1[nH]cnc1C(=O)N1CCC(Cc2ccccc2)CC1", "% Inhibition": 31, "Z score": -3.65}, {"compound": "Cn1nnc(C(=O)N2CCC(c3ccccc3)(N3CCCC3)CC2)n1", "% Inhibition": 7, "Z score": -1.29}, {"compound": "Cc1ccc(NC(=O)Cn2ccc3ccc(-c4nnc(C)o4)cc32)cc1", "% Inhibition": -3, "Z score": 0.31}, {"compound": "CN(CC(=O)NCc1ccco1)c1nnc(N2CCCC2=O)s1", "% Inhibition": 73, "Z score": -0.5}, {"compound": "N#Cc1c(NC(=O)Nc2cn3ccccc3c2C#N)cn2ccccc12", "% Inhibition": 65, "Z score": 1.13}, {"compound": "CC(C)(C)[C@H]1CCc2c(sc(NC(=O)CN3CCCC3)c2C#N)C1", "% Inhibition": 10, "Z score": -1.29}, {"compound": "C[C@@H](O)[C@@H]1NC(=O)[C@@H](Cc2c[nH]c3ccccc23)NC1=O", "% Inhibition": 5, "Z score": -1.07}, {"compound": "CCc1ocnc1C(=O)NC1CCCCCC1C(=O)OC", "note": "(stereo not given)", "% Inhibition": -7, "Z score": 0.61}, {"compound": "c1ccc([C@@H]2CN(C3CC3)CC3(CCN(Cc4ccccn4)CC3)C2)cc1", "% Inhibition": -10, "Z score": 1.74}, {"compound": "CC(C)c1nccn1CC(=O)N(C)[C@@H](C)c1ccc(F)c(F)c1", "% Inhibition": -1, "Z score": 0.13}, {"compound": "CC1(C)CCC(Nc2ccc(C(N)=O)nn2)CC1", "% Inhibition": 77, "Z score": -11.08}, {"compound": "CC(C)CN1CCCC1C(=O)N1CCO[C@H]2CCC[C@H]21", "note": "(stereo not given in full)", "% Inhibition": -5, "Z score": 0.92}, {"compound": "CC(C)CCn1nnnc1[C@]1(N(C)C)CCCN(C(=O)c2cccn2C)C1", "% Inhibition": 92, "Z score": 1.07}, {"compound": "CCn1cc(C(=O)O)c(=O)c2cc(F)c(N3CCN(S(=O)(=O)c4ccccc4)CC3)cc21", "% Inhibition": 34, "Z score": 0.66}, {"compound": "O=C(N[C@@H]1CN(Cc2ccccn2)CCC[C@H]1O)c1ccc(OCc2ccccc2)cc1", "% Inhibition": 59, "Z score": -6.9}, {"compound": "CC(C)Cc1noc(CNC(=O)c2nn(C)cc2Cl)n1", "% Inhibition": -7, "Z score": 1.19}, {"compound": "COc1ccc(-c2nc3ccc(C(=O)NC4CCCC(C)C4C)cc3nc2-c2ccc(OC)c(OC)c2)cc1OC", "note": "(stereo not given)", "% Inhibition": 24, "Z score": -2.87}, {"compound": "CC(C)Nc1nc2nonc2n2nnnc12", "% Inhibition": 31, "Z score": -3.95}, {"compound": "CN1CCN(C2(CNC(=O)Nc3ccccc3C(F)(F)F)CCCC2)CC1", "% Inhibition": -2, "Z score": 0.33}, {"compound": "CC1(C)C[C@@H](NC(=O)[C@H]2CC[C@H](Cn3cnc4ccccc4c3=O)CC2)CCO1", "% Inhibition": -6, "Z score": 0.79}, {"compound": "O=C(CCc1ccc(Cl)c(C(F)(F)F)c1)N1CC[C@H](N2CCc3ccccc3C2)C1", "% Inhibition": 50, "Z score": -7.74}, {"compound": "CC1CC(C(=O)N[C@@H](C)c2cnccn2)CC(C)(C)C1", "note": "(stereo not given in full)", "% Inhibition": 8, "Z score": -0.99}, {"compound": "Cc1ccc(Nc2ccc(N3CCNCC3)nn2)nc1", "% Inhibition": 47, "Z score": -6.37}, {"compound": "COc1ccc(CN2C(=O)Cc3ccccc3[C@@H](C(=O)O)[C@@H]2c2ccccc2)c(OC)c1", "% Inhibition": 0, "Z score": -0.05}, {"compound": "CCc1c(C(=O)N2CCC(c3ccnn3CCO)CC2)cnn1-c1cccc(Cl)c1", "% Inhibition": -3, "Z score": 0.24}, {"compound": "O=C(CCS(=O)(=O)c1ccccc1)N1CC[C@H](Oc2cc(C(F)(F)F)ccn2)C1", "% Inhibition": -6, "Z score": 1.09}, {"compound": "CN(CC(c1ccccc1)c1ccccc1)[C@H]1COC[C@@H]1O", "% Inhibition": -10, "Z score": 1.87}, {"compound": "CCCCN(C(=O)Nc1nc2ccccc2s1)C1CC1", "% Inhibition": -5, "Z score": 0.64}, {"compound": "COc1ccc(C(=O)NCCCc2nnc3ccccn23)o1", "% Inhibition": -9, "Z score": 1.7}, {"compound": "NC(=O)N1CCCC(C(=O)N2CCCC2c2ccc(F)c(F)c2)C1", "note": "(stereo not given)", "% Inhibition": 0, "Z score": 0.02}, {"compound": "O=C(CNC(=O)NC1CC1)NCCc1cc(F)cc2c1OCOC2", "% Inhibition": -2, "Z score": 0.2}, {"compound": "N[C@H]1C[C@@H](c2cc(N3CCN(C4CCCCC4)CC3)nc(N3CCCC3)n2)C1", "% Inhibition": 56, "Z score": -8.12}, {"compound": "c1ccc([C@@H]2CN(C3CC3)CC3(CCN(Cc4ccncc4)CC3)C2)cc1", "% Inhibition": -1, "Z score": 0.23}, {"compound": "CC(C)c1cccc(Nc2nc3ccncc3n(C(C)C)c2=O)c1", "% Inhibition": 91, "Z score": -8.7}, {"compound": "O=C(CN1C(=O)N[C@]2(CCc3cc(Cl)ccc32)C1=O)c1ccc2c(c1)OCO2", "% Inhibition": 0, "Z score": -0.01}]}]}
